# PubChem BioAssay (Tox21)
# “And” between values parts separate entries of the source, which are not always exact repeats. Equal values may be shown once. Unmarked numbers belong to inactive results. Results filed as inconclusive are left out. Where a call stands in place of a potency, no number is given. The source made the active and inactive calls. Unless noted, the call rests on the fitted dose curve; in most records, active means well fitted curve in the direction sought with a large enough effect in the repeat runs; inconclusive means weak or mixed curves; inactive means no such curve, though single readings can be large; an effect the other way counts as inactive or inconclusive.
# Key:
# [1] = qHTS assay to identify small molecule antagonists of the androgen receptor (AR) signaling pathway using the MDA cell line in the presence of 0.5 nM R1881 - cell viability counter screen (AID 1259242); further: nearly all actives have a fitted effect of over 45% in size; further: potency means the concentration at half of the fitted maximal effect
# Procedure, shortened: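 Live-cell protease activity was measured by CellTiter-Fluor fluorescence after 30 min. Before that, MDA-kb2 MMTV-luciferase cells had 16 hr at 37C without CO2, exposed to test compounds and 0.5 nM R1881 final.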
# [2] = qHTS assay to identify small molecule HDAC inhibitors (AID 1259364); further: nearly all actives have a fitted effect of over 45% in size; further: potency means the concentration at half of the fitted maximal effect; on activity change, negative = inhibition: top concentration of the series differs between compounds
# Procedure, shortened: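 Luminescence read after 30 min room-temperature HDAC-Glo incubation measures cellular class I/II HDAC activity. Compounds were applied for 2 hr at 37 C to HCT-116 wild-type cells seeded the day before.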
# [3] = qHTS assay to identify small molecule HDAC inhibitors - cell viability counter screen (AID 1259365); further: nearly all actives have a fitted effect of over 50% in size; further: potency means the concentration at half of the fitted maximal effect; on activity change, negative = cytotoxicity: series mostly up to about 92 µM
# Procedure, shortened: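 CellTiter-Glo luminescence (30 min, room temperature) reported viability after a 2 h compound exposure at 37 C. Cells: wild-type HCT-116, 1,500 per well, seeded the night before.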
# [4] = qHTS assay to identify small molecule agonists of the sonic hedgehog signaling (Shh) pathway (AID 1259368; calls by dose curve; further: nearly all actives have a fitted effect of over 15% in size; further: potency means the concentration at half of the fitted maximal effect;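 on activity change: NIH/3T3-derived 3T3Gli1-Luc cells carrying a stable Gli1-driven firefly luciferase reporter; series mostly up to about 92 µM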)
# Procedure, shortened: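 Luminescence was read after 30 min at room temperature with luciferase reagent. Before that, 3T3Gli1-Luc cells (NIH/3T3 clone, stable Gli1-Luc reporter; 2,000/well) were exposed to compounds for 24 hr at 37C, 5% CO2, compounds being added 4 hr post-plating.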
# [5] = molecular target: Estrogen receptor (Homo sapiens) (UniProt P03372); experiment: qHTS assay to identify small molecule antagonists of the estrogen receptor alpha (ER-alpha) signaling pathway using the BG1 cell line in the presence of 0.1 nM 17-beta-estradiol (AID 1259244); further: nearly all actives have a fitted effect of over 50% in size; further: potency means the concentration at half of the fitted maximal effect
# Procedure, shortened: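 Luciferase luminescence (ONE-Glo, 30 min at room temperature) was read after 22 hr at 37C exposure to compounds plus 17beta-estradiol at 0.1 nM final. Cells were VM7Luc4E2 with endogenous ER-alpha and an ERE-driven luciferase, pre-cultured 5 days in hormone-depleted medium.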
# [6] = qHTS assay to identify small molecule agonists of the sonic hedgehog signaling (Shh) pathway - cell viability counter screen (AID 1259366); further: nearly all actives have a fitted effect of over 50% in size; further: potency means the concentration at half of the fitted maximal effect
# Procedure, shortened: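 Cytotoxicity counter screen: CellTiter-Fluor reagent added after 23 h compound exposure, then 1 h at 37C and fluorescence read. Cells were 3T3 Gli1-Luc, seeded 2,000 per well and dosed 4 h post-plating.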
# [7] = qHTS assay to identify small molecule antagonists of the sonic hedgehog signaling (Shh) pathway - cell viability counter screen (AID 1259367); further: nearly all actives have a fitted effect of over 55% in size; further: potency means the concentration at half of the fitted maximal effect
# Procedure, shortened: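 Tox21 library chemicals were tested on a Gli1-Luc NIH/3T3 clone (2,000 cells/well) stimulated by conditioned medium; viability was quantified as fluorescence from CellTiter-Fluor reagent added at 23 hr.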
# [8] = qHTS assay to identify small molecule phospholipidosis (PLD) inducers (AID 1259344; active means well fitted curve in the direction sought with a large enough effect; an effect the other way counts as inactive or inconclusive)
# Procedure, shortened: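 Image-based: LipidTOX Red pit count/intensity per well and per cell; HepG2, 24 h compound at 37 C, PFA fixation, Hoechst counterstain.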
# [9] = qHTS assay to identify small molecule antagonists of the sonic hedgehog signaling (Shh) pathway (AID 1259369; calls by dose curve; further: nearly all actives have a fitted effect of over 45% in size; further: potency means the concentration at half of the fitted maximal effect)
# Procedure, shortened: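 Antagonist mode: compound added to 3T3 Gli1-Luc cells followed by conditioned-medium stimulation, 24 h at 37 C, 5% CO2. Inhibition taken as loss of Gli1-driven luciferase luminescence.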
# [10] = molecular target: Androgen receptor (Homo sapiens) (UniProt P10275); experiment: qHTS assay to identify small molecule antagonists of the androgen receptor (AR) signaling pathway using the MDA cell line in the presence of 0.5 nM R1881 (AID 1259243); further: nearly all actives have a fitted effect of over 50% in size; further: potency means the concentration at half of the fitted maximal effect
# Procedure, shortened: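 Luminescent reporter readout (ONE-Glo, 30 min, room temperature) after 16 hr co-treatment of MDA-kb2 cells with test compounds and 0.5 nM R1881 final, at 37C without CO2. The MMTV-driven luciferase responds to both AR and GR.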
# Sequence of Androgen receptor (Homo sapiens) (P10275 whole entry, looked up): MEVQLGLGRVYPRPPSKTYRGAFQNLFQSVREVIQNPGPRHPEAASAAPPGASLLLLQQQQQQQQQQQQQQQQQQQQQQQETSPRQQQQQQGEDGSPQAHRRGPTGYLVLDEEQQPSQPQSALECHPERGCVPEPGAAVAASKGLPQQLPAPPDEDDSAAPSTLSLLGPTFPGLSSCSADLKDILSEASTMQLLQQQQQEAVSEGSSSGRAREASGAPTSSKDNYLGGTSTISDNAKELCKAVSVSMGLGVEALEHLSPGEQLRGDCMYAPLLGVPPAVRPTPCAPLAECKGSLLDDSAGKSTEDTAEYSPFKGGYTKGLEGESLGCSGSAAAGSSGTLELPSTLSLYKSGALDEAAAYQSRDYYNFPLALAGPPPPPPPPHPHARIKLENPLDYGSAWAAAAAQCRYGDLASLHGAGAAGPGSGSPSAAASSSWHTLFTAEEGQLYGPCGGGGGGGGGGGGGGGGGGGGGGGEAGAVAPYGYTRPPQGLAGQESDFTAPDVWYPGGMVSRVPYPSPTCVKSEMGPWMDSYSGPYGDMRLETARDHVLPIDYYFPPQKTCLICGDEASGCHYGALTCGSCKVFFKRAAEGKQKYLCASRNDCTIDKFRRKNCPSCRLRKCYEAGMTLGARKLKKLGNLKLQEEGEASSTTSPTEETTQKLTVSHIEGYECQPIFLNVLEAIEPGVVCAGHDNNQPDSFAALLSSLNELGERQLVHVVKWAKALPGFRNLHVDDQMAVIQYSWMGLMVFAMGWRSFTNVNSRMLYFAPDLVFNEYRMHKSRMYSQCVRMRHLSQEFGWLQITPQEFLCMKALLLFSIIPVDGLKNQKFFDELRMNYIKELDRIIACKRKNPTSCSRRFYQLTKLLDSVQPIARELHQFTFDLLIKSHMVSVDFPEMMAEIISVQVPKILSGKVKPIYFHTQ
# Sequence of Estrogen receptor (Homo sapiens) (P03372 whole entry, looked up): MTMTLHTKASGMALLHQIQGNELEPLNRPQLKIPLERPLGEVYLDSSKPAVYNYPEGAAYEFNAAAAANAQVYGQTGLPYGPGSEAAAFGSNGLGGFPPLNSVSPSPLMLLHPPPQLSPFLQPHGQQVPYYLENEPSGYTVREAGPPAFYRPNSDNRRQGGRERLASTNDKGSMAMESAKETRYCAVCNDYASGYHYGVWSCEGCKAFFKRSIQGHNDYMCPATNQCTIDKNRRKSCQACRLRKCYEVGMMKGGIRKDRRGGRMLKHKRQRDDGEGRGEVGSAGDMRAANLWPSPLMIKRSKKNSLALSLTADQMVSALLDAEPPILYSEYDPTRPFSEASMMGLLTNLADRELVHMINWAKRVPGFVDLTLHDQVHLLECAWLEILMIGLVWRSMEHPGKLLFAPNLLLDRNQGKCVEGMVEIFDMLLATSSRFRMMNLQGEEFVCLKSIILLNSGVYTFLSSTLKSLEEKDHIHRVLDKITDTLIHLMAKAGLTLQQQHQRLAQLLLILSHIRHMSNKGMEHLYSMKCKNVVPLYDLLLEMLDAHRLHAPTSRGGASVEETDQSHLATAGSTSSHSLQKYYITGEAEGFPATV
compound,measurement,setting,value
CC(=O)[O-].CC(=O)[O-].[Co+2],Potency,[1],inactive
same,Potency,[2],inactive
same,Potency,[3],inactive
same,Potency,[4],54.5 µM (active)
O.O.O.O=C([O-])[C@H]([O-])[C@@H]([O-])C(=O)[O-].O=C([O-])[C@H]([O-])[C@@H]([O-])C(=O)[O-].[K+].[K+].[Sb+3].[Sb+3],Potency,[5],inactive
same,Potency,[2],inactive
same,Potency,[3],inactive
same,Potency,[6],inactive
same,Potency,[7],inactive
same,Potency,[4],inactive
CC(Cc1ccc(O)cc1)NCC(O)c1cc(O)cc(O)c1 (configuration not stated),Potency,[5],inactive
same,outcome,[8],inactive
same,Potency,[2],inactive
same,Potency,[3],inactive
same,Potency,[6],8.41 µM (active)
same,Potency,[7],10.6 µM (active)
same,Potency,[4],inactive
Cc1cc(C2CC2)nc(Nc2ccccc2)n1,Potency,[1],inactive
same,Potency,[2],24.3 µM (active)
same,Potency,[3],inactive
same,Potency,[6],48.6 µM (active)
same,Potency,[4],inactive
same,Potency,[9],inactive
CC1CN1 (configuration not stated),Potency,[5],inactive
same,Potency,[2],inactive
same,Potency,[3],inactive
same,Potency,[6],inactive
same,Potency,[7],inactive
same,Potency,[4],inactive
CC[C@H](C)[C@H]1O[C@]2(C=C[C@@H]1C)C[C@@H]1C[C@@H](C/C=C(\C)[C@@H](O[C@H]3C[C@H](OC)[C@@H](O[C@H]4C[C@H](OC)[C@@H](NC)[C@H](C)O4)[C@H](C)O3)[C@@H](C)/C=C/C=C3\CO[C@@H]4[C@H](O)C(C)=C[C@@H](C(=O)O1)[C@]34O)O2,Potency,[5],10.9 µM (active)
same,Potency,[2],inactive
same,Potency,[3],48.6 µM (active)
same,Potency,[6],12.2 µM (active)
same,Potency,[7],13.7 µM (active)
same,Potency,[4],inactive
same,Potency,[9],3.06 µM (active)
Oc1ccc(Cl)c(Cl)c1,Potency,[5],inactive
same,Potency,[2],inactive
same,Potency,[3],inactive
same,Potency,[6],inactive
same,Potency,[7],inactive
same,Potency,[4],inactive
Nc1ccc(Cl)cc1C(=O)c1ccccc1F,Potency,[10],10.6 µM (active)
same,Potency,[2],inactive
same,Potency,[3],inactive
same,Potency,[6],inactive
same,Potency,[7],inactive
same,Potency,[4],inactive
same,Potency,[9],inactive
Clc1c(Cl)c(Cl)c(Cl)c(Cl)c1Cl,"viability change, negative = cytotoxic",[1],0.413% [at 8.39 µM]
same,"activity change, negative = inhibition",[2],1.74% [at 8.39 µM]
same,"activity change, negative = cytotoxicity",[3],0.165% [at 8.39 µM]
same,"viability change, negative = cytotoxic",[7],2.78% [at 8.39 µM]
same,activity change,[4],"-0.252% [at 8.39 µM, active compounds read high]"
O=c1c2ccccc2c(=O)c2c1cc(Cl)c1[nH]c3c([nH]c12)c(Cl)cc1c(=O)c2ccccc2c(=O)c13,Potency,[1],inactive
same,Potency,[2],inactive
same,Potency,[6],inactive
same,Potency,[7],inactive
same,Potency,[4],inactive
CC1=C2C[C@H]3[C@@H](CC=C4C[C@@H](O)CC[C@@]43C)[C@@H]2CC[C@]12O[C@@H]1C[C@H](C)CN[C@H]1[C@H]2C,Potency,[10],inactive
same,Potency,[5],inactive
same,Potency,[2],inactive
same,Potency,[3],inactive
same,Potency,[6],inactive
same,Potency,[4],inactive
same,Potency,[9],0.266 µM (active)
Cc1ccc([N+](=O)[O-])[c]2c1[O][Hg]2,Potency,[10],2.37 µM (active)
same,Potency,[5],7.5 µM (active)
same,Potency,[3],29.8 µM (active)
same,Potency,[7],3.35 µM (active)
same,Potency,[4],inactive
same,Potency,[9],0.266 µM (active)
O=NN(CCO)CCO,Potency,[10],inactive
same,Potency,[5],inactive
same,Potency,[2],inactive
same,Potency,[3],inactive
same,Potency,[6],inactive
same,Potency,[7],inactive
same,Potency,[4],inactive
NC(=O)C(Cl)Cl,Potency,[1],inactive
same,Potency,[2],inactive
same,Potency,[3],inactive
same,Potency,[7],inactive
same,Potency,[4],inactive
same,Potency,[9],inactive
[C-]1=CC=CC1.[Cl][Zr+2][Cl].c1cc[cH-]c1,Potency,[1],inactive
same,Potency,[2],inactive
same,Potency,[3],inactive
same,Potency,[7],inactive
same,Potency,[4],inactive
same,Potency,[9],inactive
CCC(C)Br (configuration not stated),Potency,[1],inactive
same,Potency,[2],inactive
same,Potency,[6],inactive
same,Potency,[7],inactive
same,Potency,[4],inactive
C[C@H]1[C@H](c2ccc(Cl)cc2)SC(=O)N1C(=O)NC1CCCCC1,Potency,[10],48.6 µM (active)
same,Potency,[5],61.1 µM (active)
same,Potency,[2],inactive
same,Potency,[3],inactive
same,Potency,[7],inactive
same,Potency,[4],inactive
C[C@@H]1CC2=CC(=O)CC[C@@H]2[C@H]2CC[C@@]3(C)[C@@H](CC[C@]3(C)O)[C@@H]21,Potency,[10],inactive
same,Potency,[2],inactive
same,Potency,[3],inactive
same,Potency,[6],inactive
same,Potency,[4],inactive
C=C(C)C(=O)[O][Sn]([CH2]CCC)([CH2]CCC)[CH2]CCC,Potency,[1],0.545 µM (active)
same,Potency,[2],inactive
same,Potency,[6],0.172 µM (active)
same,Potency,[7],0.486 µM (active)
same,Potency,[4],inactive
same,Potency,[9],0.217 µM (active)
COc1ccc(Cc2nccc3cc(OC)c(OC)cc23)cc1OC,Potency,[10],6.68 µM (active)
same,outcome,[8],inactive
same,Potency,[2],inactive
same,Potency,[3],inactive
same,Potency,[7],inactive
same,Potency,[4],inactive
same,Potency,[9],1.88 µM (active)
Nc1ccc(N=Nc2ccccc2)cc1,Potency,[5],inactive
same,outcome,[8],inactive
same,Potency,[2],8.63 µM (active)
same,Potency,[3],inactive
same,Potency,[6],15.4 µM (active)
same,Potency,[7],3.44 µM (active)
same,Potency,[4],4.86 µM (active)
same,Potency,[9],21.7 µM (active)
Nc1nc(N)c(N)c(N)n1,Potency,[1],inactive
same,Potency,[2],inactive
same,Potency,[3],inactive
same,Potency,[4],inactive
same,Potency,[9],inactive
CN1CCc2cc3c(cc2C1O)OCO3 (configuration not stated),Potency,[1],inactive
same,Potency,[2],inactive
same,Potency,[4],inactive
CN(C)C(=S)SSC(=S)N(C)C,Potency,[10],107 nM (active) and 172 nM (active) and 188 nM (active)
same,outcome,[8],inactive
same,Potency,[2],inactive
same,Potency,[3],inactive
same,Potency,[6],427 nM (active) and 545 nM (active) and 422 nM (active)
same,Potency,[4],inactive
same,Potency,[9],47.9 nM (active) and 306 nM (active) and 531 nM (active)
C1=CCC=C1,Potency,[1],inactive
same,Potency,[2],inactive
same,Potency,[3],inactive
same,Potency,[7],inactive
same,Potency,[4],inactive
same,Potency,[9],inactive
CC(=O)O.CC(=O)O.CC(=O)O.CC(=O)O.CC(=O)O.CC(=O)O.CC(=O)O.O.O.[Cr].[Cr].[Cr],Potency,[1],inactive
same,Potency,[2],inactive
same,Potency,[3],inactive
same,Potency,[7],inactive
same,Potency,[4],inactive
same,Potency,[9],inactive
CC(=O)[O-].CC(=O)[O-].CC(=O)[O-].[Sb+3],"viability change, negative = cytotoxic",[1],2.35% [at 3.26 µM]
same,"activity change, negative = inhibition",[2],2.54% [at 3.27 µM]
same,"activity change, negative = cytotoxicity",[3],-3.57% [at 3.27 µM]
same,"viability change, negative = cytotoxic",[7],4.31% [at 3.27 µM]
same,activity change,[4],"0.122% [at 3.27 µM, active compounds read high]"
same,"activity change, negative = inhibition",[9],2.99% [at 3.27 µM]
O.O.O.O.O.O.O.O=S(=O)([O-])[O-].[Co+2],Potency,[1],inactive
same,Potency,[2],inactive
same,Potency,[7],inactive
same,Potency,[4],61.5 µM (active)
same,Potency,[9],inactive
Cc1ccn2nc(S(=O)(=O)Nc3c(F)cccc3F)nc2n1,Potency,[1],inactive
same,Potency,[2],inactive
same,Potency,[3],inactive
same,Potency,[7],inactive
same,Potency,[4],inactive
CCCCn1cc[n+](C)c1.[Cl][Fe-]([Cl])([Cl])[Cl],Potency,[1],inactive
same,Potency,[2],inactive
same,Potency,[3],inactive
same,Potency,[7],inactive
same,Potency,[4],inactive
CCO/N=C(\CC)C1=C(O)CC(c2c(C)cc(C)cc2C)CC1=O (configuration not stated),Potency,[1],inactive
same,Potency,[2],inactive
same,Potency,[7],inactive
same,Potency,[4],inactive
same,Potency,[9],5.45 µM (active)
CCc1cccc(C)c1N(C(=O)CCl)[C@@H](C)COC,Potency,[1],inactive
same,Potency,[2],inactive
same,Potency,[6],inactive
same,Potency,[7],inactive
same,Potency,[4],inactive
CC(C)N(C(=O)CCl)c1ccccc1,Potency,[10],19.3 µM (active)
same,Potency,[5],27.3 µM (active) and 54.5 µM (active)
same,Potency,[2],inactive
same,Potency,[3],inactive
same,Potency,[6],68.6 µM (active) and 9.69 µM (active)
same,Potency,[7],30.6 µM (active) and 24.3 µM (active)
same,Potency,[4],inactive
same,Potency,[9],12.2 µM (active) and 9.69 µM (active)
CC(C)Br,Potency,[1],inactive
same,Potency,[2],inactive
same,Potency,[7],inactive
same,Potency,[4],inactive
same,Potency,[9],inactive
C[C@]12C/C(=C/O)C(=O)C[C@@H]1CC[C@@H]1[C@@H]2CC[C@@]2(C)[C@H]1CC[C@]2(C)O,Potency,[5],inactive
same,outcome,[8],inactive
same,Potency,[2],inactive
same,Potency,[6],55 µM (active) and 21.1 µM (active)
same,Potency,[7],61.7 µM (active)
same,Potency,[4],inactive
same,Potency,[9],15.5 µM (active)
c1ccc2c(c1)cc1ccc3cccc4ccc2c1c34,Potency,[1],inactive
same,Potency,[2],inactive
same,Potency,[3],inactive
same,Potency,[7],inactive
same,Potency,[4],inactive
same,Potency,[9],inactive
